# Values without a mark were called inactive. Calls of active or inactive are those of the source. No rule for the calls is given here.
# Assay: Biochemical counterscreen for C difficile toxins, absence of UDPG, inhibitor dose response (AID 720650)
# Settings: series mostly up to 19.5 µM; activity change, negative = inhibition: at the top concentration
SMILES,"activity change, negative = inhibition",AC50
COc1ccc(C2=NS(=O)(=O)N(C)C(C(=O)NCc3ccc4c(c3)OCO4)=C2)cc1,0.057%,
Cc1cccc(CN2CCN(c3ncccn3)CC2)c1,4.85%,
CC1CN=C(Nc2cccc(S(=O)(=O)N(C)C)c2)S1 (stereo not drawn),4.21%,
COc1cc(/C=C/C(=O)OCC(=O)NC(=O)NC(C)C)ccc1O,-1.06%,
CS(=O)(=O)N1CCc2cc(C(=O)Nc3ccc(O)cc3)ccc21,,14.8 µM (active)
COc1ccccc1CNC(=O)CN(c1ccc(C)cc1)S(=O)(=O)c1c(C)n[nH]c1C,2.29%,
O=C(Cc1ccccn1)c1ccncc1,-8.24%,
CCCNC(=O)N1CC[C@@H]2[C@H]1c1cc(-c3ccccc3)ccc1N(C)[C@H]2CO,,3.8 µM (active)
Cc1ccc(NCCN(C)C)c2c(=O)c3cc(O)ccc3sc12,,5.2 µM (active)
CC(OC(=O)C1=COCCO1)C(=O)c1ccc(Br)cc1 (stereo not drawn),7.35%,
C/C(=N\NC(=O)c1ccccc1O)c1cccc(NC(=O)c2ccccc2)c1,-12.3%,
Nn1c(SCc2ccccc2F)nnc1-c1ccccn1,4.52%,
CCOc1ccc(C(CC(=O)O)NC(=O)C23CC4CC(CC(C4)C2)C3)cc1OC (stereo not drawn),-6.53%,
O=C(C1CCOCC1)N1CC[C@@H]2[C@@H](CO)Nc3ccc(-c4ccc(F)cc4)cc3[C@@H]21,,22 µM (active)
Cc1cc(N/N=C/c2ccc(O)cc2)c2cccc(C)c2n1,,16.3 µM (active)
COc1ccc(C(CNC(=O)c2oc3ccc(OC)cc3c2C)N2CCCC2)cc1 (stereo not drawn),,> 39 µM
Cc1cccc(/C=C/c2onc(C)c2S(=O)(=O)N2CCC(C(=O)NC(C)C)CC2)c1,-6.17%,
CNC(=O)C[C@H]1CC[C@@H]2[C@H](COc3ccc(NC(=O)Nc4ccc(C)cc4)cc3C(=O)N2C)O1,,> 39 µM
Cn1ncc(Br)c1C(=O)N/N=C/c1cccc(OC2CSC2)c1,-11%,

SMILES,"activity change, negative = inhibition",AC50
CCOC(=O)C1=C(C)Nc2nnnn2C1c1ccc(OC)c(Br)c1 (stereo not drawn),,> 39 µM
COc1ccc(NC2CCCN(C(=O)CN3CCOC3=O)C2)cc1OC (stereo not drawn),-10.4%,
COc1cc(N=Nc2c(C)n(C)n(-c3ccccc3)c2=O)ccc1N,-7.35%,
O=C(CCC(=O)N1CCSc2ccccc21)Nc1cccc(F)c1,-8.2%,
CC(C)NC(=O)N1CC[C@@H]2[C@H]1c1cc(-c3ccc(F)cc3)ccc1N(C)[C@H]2CO,,6.96 µM (active)
Cc1ccc2sc(NNC(=O)C3COc4ccccc4O3)nc2c1C (stereo not drawn),,0.238 µM (active)
COc1ccccc1-n1c(SCC(=O)O)nc2c(sc(=S)n2-c2ccc(C)c(C)c2)c1=O,,> 39 µM
CCOC(=O)N1CCN(C(=S)NC(=O)c2ccc(F)c(F)c2)CC1,-9%,
Cc1nn(CCOc2ccccc2)c(=O)n1-c1ccc(Cl)cc1,-14.1%,
COc1ccc(N2CCN(CCNC(=O)Nc3cc(Cl)ccc3OC)CC2)cc1,-14.5%,
CC(C)OC(=O)c1cccc(C(=O)O)n1,9.38%,
CCOc1cc(/C=N/n2cnnc2)ccc1O,-19.8%,
Cn1c(SCc2nnc(-c3ccccc3)o2)nc2ccccc21,-14.5%,
CCc1cc(-c2n[nH]c(C)c2-c2nc(C)cs2)c(O)cc1OC,,> 39 µM
N=C(N)c1ccc(N=Nc2c(O)ccc3c2[nH]c2ccccc23)cc1,-3.4%,
O=C(C[C@@H]1CC[C@H]2[C@@H](COC[C@@H](O)CN2Cc2ccc(Oc3ccccc3)cc2)O1)Nc1nccs1,8.53%,
Cc1cc(C)nc(SCC(=O)c2ccc(O)c(O)c2)n1,4.35%,
Oc1ccc(/C=N/n2cc(-c3ccccc3)[nH]c2=S)cc1,,6.42 µM (active)
CCCNC(=O)N1CC[C@@H]2[C@@H](CO)N(C)c3ccc(-c4ccccc4)cc3[C@@H]21,,3.93 µM (active)

# Source: PubChem BioAssay AID720650 (Broad Institute, 2013)
